# In PubChem BioAssay (NCATS):
# Several values for one entry are separate records, joined by “and”; a condition that tells them apart may be missing. Identical values can stand only once. Records with an inconclusive call do not appear. A call without a number means that no potency is given here. Some compounds were tested as several samples or in several runs, with calls that do not always agree. Activity calls are given as the source filed them. Unless noted, calls follow the shape of the dose curve; as a rule, active = well fitted curve in the direction sought with a large enough effect; inconclusive = small, poorly fitted or top-dose-only effect, or another doubt; inactive = no such curve, though single readings can be large; an effect the other way counts as inactive or inconclusive.
# Key:
# [1] = biological target: Guanine nucleotide-binding protein G(i) subunit alpha-1 (Homo sapiens) (UniProt P63096); test: qHTS Assay for Inhibitors of RGS12 GoLoco Motif Activity (Green Fluorophore) (AID 879); also: potency is read from the fitted curve at half-maximal effect
# Chain of Guanine nucleotide-binding protein G(i) subunit alpha-1 (Homo sapiens) (P63096 whole entry, looked up): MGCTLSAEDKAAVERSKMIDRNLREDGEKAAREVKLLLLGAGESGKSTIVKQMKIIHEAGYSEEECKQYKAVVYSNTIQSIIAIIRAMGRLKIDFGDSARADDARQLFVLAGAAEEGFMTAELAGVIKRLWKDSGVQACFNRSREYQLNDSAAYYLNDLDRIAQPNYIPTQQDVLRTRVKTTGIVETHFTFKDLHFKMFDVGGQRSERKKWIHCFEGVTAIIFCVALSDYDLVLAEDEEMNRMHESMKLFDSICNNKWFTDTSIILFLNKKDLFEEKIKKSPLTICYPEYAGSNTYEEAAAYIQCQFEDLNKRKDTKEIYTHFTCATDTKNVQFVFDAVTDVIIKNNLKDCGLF
# Outline: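 Fluorescence polarization assay: 50 nM Gαi1 with 10 nM FITC-labeled RGS12 GoLoco peptide in 10 mM Tris pH 7.5, 150 mM NaCl, 0.1 mM GDP, 0.05% NP40, 10 min at room temperature with compound.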
# [2] = Cellular Toxicity (caspase-3) Hek293 (AID 664); settings: HEK293 caspase-3 activation; caspase-3 activation: at 92.2 µM (top of the series), DMSO = 0%, 100 µM tamoxifen = 100%;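 also: cells exposed to compound for 16 h at 37 °C before readout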; also: potency is read from the fitted curve at half-maximal effect
# Outline: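 HEK293 cells were exposed to compounds in complete medium for 16 hr at 37 °C, then caspase-3/7 activity was read by Caspase-Glo 3/7 luminescence after 20 min at room temperature. Data normalized to DMSO and 100 uM tamoxifen; AC50 from Hill fits.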
# [3] = Cellular Toxicity (caspase-3) N2a (AID 665);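 also: compound exposure lasted 16 h at 37 °C before readout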
# Outline: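 Mouse N2a neuroblastoma cells (1500/well) were treated with compounds for 16 h at 37 °C, then caspase-3/7 activity was read by Caspase-Glo luminescence after 1 h at room temperature. Data were normalized to DMSO and 10 uM staurosporine; AC50 from Hill fits.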
# [4] = Cellular Toxicity (caspase-3) NIH 3T3 (AID 666);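 also: caspase signal read after 16 h compound exposure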
# Outline: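 Mouse NIH 3T3 fibroblasts (1000 cells/well) were treated with compound for 16 hr at 37°C in complete medium; caspase-3/7 activity was read by Caspase-Glo luminescence. Normalized to DMSO and 100 uM tamoxifen; AC50 from Hill fits.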
# [5] = Cellular Toxicity (caspase-3) Renal Proximal Tubule (AID 667);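 also: cells exposed to compound for 16 hours at 37 °C before detection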
# Outline: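 AC50 derived by standard Hill fit of concentration-response data, normalized between DMSO basal and 10 uM staurosporine as 100% stimulation. Cells: primary rat kidney proximal tubule, 16 h treatment at 37 °C.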
# [6] = biological target: Cytochrome P450 3A4 (Homo sapiens) (UniProt P08684); test: qHTS Assay for Activators of Cytochrome P450 3A4 (AID 885); also: nearly all actives have a fitted effect of over 65% in size; also: potency is read from the fitted curve at half-maximal effect
# Chain of Cytochrome P450 3A4 (Homo sapiens) (P08684 whole entry, looked up): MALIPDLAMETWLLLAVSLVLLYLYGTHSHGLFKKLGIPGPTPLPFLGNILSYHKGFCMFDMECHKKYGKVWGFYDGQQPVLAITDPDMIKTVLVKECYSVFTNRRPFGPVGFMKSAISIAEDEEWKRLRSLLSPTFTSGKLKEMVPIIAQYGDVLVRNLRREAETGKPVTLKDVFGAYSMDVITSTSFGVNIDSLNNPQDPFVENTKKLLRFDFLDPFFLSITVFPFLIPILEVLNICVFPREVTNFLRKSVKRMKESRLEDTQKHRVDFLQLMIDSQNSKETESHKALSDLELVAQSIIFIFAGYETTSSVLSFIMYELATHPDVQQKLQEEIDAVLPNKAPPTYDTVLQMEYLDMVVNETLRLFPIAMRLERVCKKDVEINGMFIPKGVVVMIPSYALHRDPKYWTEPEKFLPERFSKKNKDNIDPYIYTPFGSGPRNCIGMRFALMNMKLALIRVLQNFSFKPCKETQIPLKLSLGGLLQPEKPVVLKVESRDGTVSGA
# Outline: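 Signal was normalized against complete inhibition by 57 uM ketoconazole. The reaction used 20nM CYP3A4 with 25uM Luciferin-PPXE, 10-min compound preincubation and a 60-min NADPH-supported step at RT.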
# [7] = biological target: Cytochrome P450 2D6 (Homo sapiens) (UniProt P10635); test: qHTS Assay for Inhibitors and Substrates of Cytochrome P450 2D6 (AID 891); also: nearly all actives have a fitted effect of over 60% in size; also: potency is read from the fitted curve at half-maximal effect
# Chain of Cytochrome P450 2D6 (Homo sapiens) (P10635 whole entry, looked up): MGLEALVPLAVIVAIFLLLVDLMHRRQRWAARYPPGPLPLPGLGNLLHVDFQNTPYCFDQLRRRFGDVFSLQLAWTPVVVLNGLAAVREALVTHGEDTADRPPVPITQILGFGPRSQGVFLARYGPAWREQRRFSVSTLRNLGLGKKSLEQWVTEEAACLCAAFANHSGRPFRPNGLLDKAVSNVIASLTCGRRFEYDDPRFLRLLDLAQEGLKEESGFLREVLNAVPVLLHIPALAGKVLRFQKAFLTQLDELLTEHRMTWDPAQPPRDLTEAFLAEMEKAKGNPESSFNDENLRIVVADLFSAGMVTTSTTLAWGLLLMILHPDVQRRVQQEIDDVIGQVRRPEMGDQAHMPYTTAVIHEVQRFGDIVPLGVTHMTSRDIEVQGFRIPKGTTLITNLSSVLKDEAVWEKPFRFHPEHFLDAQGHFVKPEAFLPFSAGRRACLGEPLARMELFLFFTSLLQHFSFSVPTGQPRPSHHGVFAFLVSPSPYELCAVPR
# Outline: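 Human CYP2D6 (5 nM) with 30 uM Luciferin-ME EGE (at Km) in 100 mM KPO4, compound preincubated 10 min, then NADPH regeneration system for 60 min at room temperature. Luciferin read by luminescence; normalized to 1.43 uM quinidine.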
# [8] = qHTS Assay for Identification of Small Molecule Antagonists for NFkB Signaling Pathway (AID 895; active = well fitted inhibition curve with a large enough effect in the signal ratio, with a control signal flat, not every such curve was filed as active; the % refers to the signal ratio; also: potency is read from the fitted curve at half-maximal effect)
# Outline: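 ME-180 NFkB-bla cells (beta-lactamase under NFkB response element), plated overnight, treated with compound then 10 pM TNF alpha (about EC50) for 5 hrs at 37 C. LiveBLAzer FRET read at 460/530 nm emission, 405 nm excitation.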
# [9] = biological target: Cytochrome P450 2C9 (Homo sapiens) (UniProt P11712); test: qHTS Assay for Inhibitors and Substrates of Cytochrome P450 2C9 (AID 883); also: nearly all actives have a fitted effect of over 60% in size; also: potency is read from the fitted curve at half-maximal effect
# Chain of Cytochrome P450 2C9 (Homo sapiens) (P11712 whole entry, looked up): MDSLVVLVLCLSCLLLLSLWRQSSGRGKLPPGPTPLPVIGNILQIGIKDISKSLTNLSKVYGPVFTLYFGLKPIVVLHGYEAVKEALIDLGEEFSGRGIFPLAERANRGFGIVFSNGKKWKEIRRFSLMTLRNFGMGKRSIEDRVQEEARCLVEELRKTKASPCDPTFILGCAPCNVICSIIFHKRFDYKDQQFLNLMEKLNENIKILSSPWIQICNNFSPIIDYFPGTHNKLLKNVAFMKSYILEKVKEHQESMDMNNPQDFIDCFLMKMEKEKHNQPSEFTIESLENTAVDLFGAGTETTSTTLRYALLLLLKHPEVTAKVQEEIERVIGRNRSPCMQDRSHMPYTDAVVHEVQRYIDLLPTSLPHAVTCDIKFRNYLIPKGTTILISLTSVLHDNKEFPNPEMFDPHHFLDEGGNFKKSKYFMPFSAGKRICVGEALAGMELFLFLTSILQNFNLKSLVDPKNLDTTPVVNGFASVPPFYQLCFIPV
# Outline: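 Human CYP2C9 (10nM) with Luciferin-H at 100uM (its KM) in 25mM KPO4; compound preincubated 10 min at 37C, then NADPH regeneration for 60 min at 37C. Luciferin read by luminescence after detection reagent; normalized to 57uM sulphaphenazole as full inhibition.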
# [10] = biological target: Cytochrome P450 3A4 (Homo sapiens) (UniProt P08684); test: qHTS Assay for Inhibitors and Substrates of Cytochrome P450 3A4 (AID 884); also: nearly all actives have a fitted effect of over 50% in size
# Outline: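 20 nM human CYP3A4 with 25 uM Luciferin-PPXE (at KM) in 200 mM KPO4, preincubated 10 min with compound; NADPH regeneration started a 60 min RT reaction. Luciferin detected by luminescence, normalized to 57 uM ketoconazole as full inhibition.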
smiles,measurement,setting,value
CCCCc1oc2ccccc2c1C(=O)c1cc(I)c(OCCN(CC)CC)c(I)c1,Potency,[1],inactive
Nc1c2c(nc3ccccc13)CCCC2,Potency,[2],inactive
same,outcome,[3],inactive
same,outcome,[4],inactive
same,outcome,[5],inactive
same,Potency,[1],inactive
same,Potency,[6],inactive
same,Potency,[7],5.01 µM (active)
Nc1nc2c(ncn2COC(CO)CO)c(=O)[nH]1,Potency,[1],inactive
CC(COc1ccccc1)N(CCCl)Cc1ccccc1 (configuration not stated),Potency,[2],31.6 µM (active)
same,outcome,[4],inactive
same,Potency,[6],inactive
COc1ccc(C2CNC(=O)C2)cc1OC1CCCC1 (configuration not stated),Potency,[1],inactive
same,Potency,[6],inactive
same,Potency,[8],inactive
Cn1ccc2cc3c(cc21)CCN3C(=O)Nc1cccnc1,Potency,[1],inactive
same,Potency,[6],inactive
CN(C)c1nc(N(C)C)nc(N(C)C)n1,Potency,[1],inactive
same,Potency,[8],inactive
O=C1N(c2ccccc2)c2ccccc2C1(Cc1ccncc1)Cc1ccncc1,Potency,[1],inactive
same,Potency,[9],3.98 µM (active) and 7.94 µM (active)
same,Potency,[7],inactive
CN1CCN(CCCN2c3ccccc3Sc3ccc(Cl)cc32)CC1,Potency,[1],inactive
same,Potency,[7],398 nM (active) and 794 nM (active)
Nc1nnc(-c2cccc(Cl)c2Cl)c(N)n1,Potency,[1],inactive
same,Potency,[7],inactive and 6.31 µM (active)
same,Potency,[8],inactive
CCC1(C)CC(=O)NC1=O (configuration not stated),outcome,[10],inactive
COc1cc2nc(N3CCN(C(=O)c4ccco4)CC3)nc(N)c2cc1OC,Potency,[9],inactive
same,outcome,[10],inactive
same,Potency,[6],12.6 µM (active)
same,Potency,[7],inactive
CN1C(C(=O)Nc2ccccn2)=C(O)c2ccccc2S1(=O)=O,Potency,[1],inactive
same,Potency,[9],3.98 µM (active)
same,Potency,[6],inactive
same,Potency,[7],inactive
CCOC(=O)c1ncn2c1CN(C)C(=O)c1cc(F)ccc1-2,Potency,[9],inactive
same,outcome,[10],inactive
same,Potency,[7],inactive
COc1cc2nc(N(C)CCCNC(=O)C3CCCO3)nc(N)c2cc1OC (configuration not stated),outcome,[10],inactive
Clc1ccc2c(c1)C(N1CCNCC1)=Nc1ccccc1O2,Potency,[1],inactive
same,Potency,[9],inactive
same,Potency,[6],inactive
Cn1cnc2c1c(=O)[nH]c(=O)n2C,Potency,[1],inactive
same,Potency,[8],inactive
Cc1cc(C(C)(C)C)cc(C)c1CC1=NCCN1,Potency,[1],inactive
same,Potency,[6],inactive
same,Potency,[7],3.98 µM (active)
Fc1ccc([C@@H]2CCNC[C@H]2COc2ccc3c(c2)OCO3)cc1,Potency,[1],inactive
same,Potency,[6],inactive
NC(=O)OCC(COC(N)=O)c1ccccc1,Potency,[1],inactive
same,Potency,[9],inactive
same,Potency,[7],inactive and 794 nM (active)
same,Potency,[8],inactive
CC[C@@]1(O)C(=O)OCc2c1cc1n(c2=O)Cc2cc3c(CN(C)C)c(O)ccc3nc2-1,outcome,[10],inactive
COc1nc(C)nc(Cl)c1NC1=NCCN1,Potency,[1],inactive
same,outcome,[10],inactive
CCN1CCCC1CNC(=O)c1cc(S(=O)(=O)CC)c(N)cc1OC (configuration not stated),outcome,[10],inactive
CC(C)Cc1ccc(C(C)C(=O)O)cc1 (configuration not stated),Potency,[1],inactive
same,outcome,[10],inactive
CN(C)CCC=C1c2ccccc2C=Cc2ccccc21,Potency,[1],inactive
same,outcome,[10],inactive
same,Potency,[7],6.31 µM (active)
CN(C)CCCN1c2ccccc2CCc2ccc(Cl)cc21,Potency,[1],inactive
same,Potency,[9],inactive
same,Potency,[6],inactive
same,Potency,[8],inactive
O=C1c2c(O)ccc(O)c2C(=O)c2c(NCCNCCO)ccc(NCCNCCO)c21,Potency,[1],inactive
same,Potency,[8],2 µM (active)
O=C(Nc1ccc([N+](=O)[O-])cc1Cl)c1cc(Cl)ccc1O,Potency,[1],inactive
same,Potency,[9],0.631 µM (active)
same,Potency,[6],inactive
CN(Cc1cnc2nc(N)nc(N)c2n1)c1ccc(C(=O)N[C@@H](CCC(=O)O)C(=O)O)cc1,Potency,[1],inactive
same,outcome,[10],inactive
O=c1c(O)c(-c2ccc(O)c(O)c2)oc2cc(O)cc(O)c12,Potency,[1],inactive
same,Potency,[6],inactive
same,Potency,[7],inactive
NCCCCCC(=O)O,Potency,[1],inactive
same,outcome,[10],inactive
CN1CCN2c3ccccc3Cc3ccccc3C2C1 (configuration not stated),Potency,[6],inactive
Cc1cc(C(C)(C)C)c(O)c(C)c1CC1=NCCN1,Potency,[1],inactive
same,Potency,[6],inactive
same,Potency,[7],3.98 µM (active) and 39.8 nM (active)
CN1CCC(=C2c3ccccc3C=Cc3ccccc32)CC1,Potency,[1],inactive
same,Potency,[7],2.51 µM (active) and 3.98 µM (active)
CCOC(=O)C(C)(C)Oc1ccc(Cl)cc1,Potency,[1],inactive
same,Potency,[8],inactive
CS(=O)(=O)Nc1ccc([N+](=O)[O-])cc1Oc1ccccc1,Potency,[1],inactive
same,Potency,[9],10 µM (active) and 3.16 µM (active)
same,Potency,[6],inactive
same,Potency,[7],inactive
same,Potency,[8],inactive
C[C@](N)(Cc1ccc(O)c(O)c1)C(=O)O,Potency,[1],inactive
same,Potency,[6],inactive
same,Potency,[8],inactive
OCCN(CCO)c1nc(N2CCCCC2)c2nc(N(CCO)CCO)nc(N3CCCCC3)c2n1,Potency,[1],10 µM (active)
same,Potency,[7],12.6 µM (active) and 10 µM (active)
same,outcome,[7],inactive
O=C(C1CCCCC1)N1CC(=O)N2CCc3ccccc3C2C1 (configuration not stated),Potency,[1],inactive
same,Potency,[6],inactive
same,Potency,[8],inactive
CN1CCC(=C2c3ccccc3CC(=O)c3sccc32)CC1,Potency,[1],inactive
same,outcome,[10],inactive
same,Potency,[7],7.94 µM (active) and 3.16 µM (active) and 5.01 µM (active)
CC12CC3CC(C)(C1)CC(N)(C3)C2,outcome,[10],inactive
Clc1ccccc1C(c1ccccc1)(c1ccccc1)n1ccnc1,Potency,[1],inactive
same,Potency,[9],1 µM (active) and 316 nM (active)
same,Potency,[6],inactive
same,Potency,[7],10 µM (active)
CC(=O)OCC(CCn1cnc2cnc(N)nc21)COC(C)=O,outcome,[10],inactive
Cc1ccccc1N1C(=O)c2cc(S(N)(=O)=O)c(Cl)cc2NC1C (configuration not stated),Potency,[1],inactive
same,Potency,[6],inactive
